Assays:
Experiment in all cases: PBM binding z-score (relative to random genomic background probes); higher = stronger binding; sequences stand for … in GC…GCGATTGACAGCGTAGAATGAAGG
[1] = tested on: FXR:RXRa (NR concentration 270 nM, RXRa partner concentration 90 nM)
Method in brief: (§1)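 For binding z-scores, the reference was random background probes on custom Agilent 4×180K protein-binding microarrays. These arrays were incubated 1 h with ligand-free nuclear receptor dimers in PBS pH 7.4, 2% milk, 0.02% Triton X-100, 1 mM DTT, 0.2 mg/mL BSA and 0.4 mg/ml salmon testes DNA. Fluorescence was scanned after antibody detection of each partner (one per run) and regression-normalized.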

[2] = tested on: LXRa:RXRa (NR concentration 270 nM, RXRa partner concentration 90 nM)
Method in brief: as §1

[3] = tested on: LXRa homodimer (NR concentration 270 nM)
Method in brief: as §1

[4] = tested on: LXRb:RXRa (NR concentration 270 nM, RXRa partner concentration 90 nM)
Method in brief: as §1

[5] = tested on: LXRb homodimer (NR concentration 270 nM)
Method in brief: as §1

[6] = tested on: PPARa:RXRa (NR concentration 270 nM, RXRa partner concentration 90 nM)
Method in brief: as §1

[7] = tested on: PPARg:RXRa (NR concentration 180 nM, RXRa partner concentration 90 nM)
Method in brief: as §1

[8] = tested on: PPARg:RXRa 270nM:90nM, anti-RXR (NR concentration 270 nM, RXRa partner concentration 90 nM)
Method in brief: as §1

[9] = tested on: PPARg:RXRa 30nM:10nM, anti-RXR (NR concentration 30 nM, RXRa partner concentration 10 nM)
Method in brief: as §1

[10] = tested on: PPARg:RXRa 90nM:30nM, anti-RXR (NR concentration 90 nM, RXRa partner concentration 30 nM)
Method in brief: as §1

[11] = tested on: PPARg:RXRa DBDmut IVT, anti-RXR (DBD mutation: RXRa K156A/R161A, NR concentration 270 nM, RXRa partner concentration 90 nM)
Method in brief: as §1

[12] = tested on: PPARg:RXRa IVT, anti-PPARg (NR concentration 270 nM, RXRa partner concentration 90 nM)
Method in brief: as §1

[13] = tested on: PPARg DBDmut:RXRa IVT, anti-PPARg (DBD mutation: PPARg1 K132A/R137A, NR concentration 270 nM, RXRa partner concentration 90 nM)
Method in brief: as §1

[14] = tested on: PPARg DBDmut IVT, anti-PPARg (DBD mutation: PPARg1 K132A/R137A, NR concentration 270 nM)
Method in brief: as §1

[15] = tested on: PPARg homodimer (NR concentration 180 nM)
Method in brief: as §1

[16] = tested on: PXR:RXRa (NR concentration 270 nM, RXRa partner concentration 90 nM)
Method in brief: as §1

[17] = tested on: PXR homodimer (NR concentration 270 nM)
Method in brief: as §1

[18] = tested on: RARa:RXR (NR concentration 270 nM, RXRa partner concentration 90 nM)
Method in brief: as §1

[19] = tested on: RARa homodimer (NR concentration 270 nM)
Method in brief: as §1

[20] = tested on: RARb:RXRa (NR concentration 270 nM, RXRa partner concentration 90 nM)
Method in brief: as §1

Sequence	PBM binding z-score [1]	PBM binding z-score [2]	PBM binding z-score [3]	PBM binding z-score [4]	PBM binding z-score [5]	PBM binding z-score [6]	PBM binding z-score [7]	PBM binding z-score [8]	PBM binding z-score [9]	PBM binding z-score [10]	PBM binding z-score [11]	PBM binding z-score [12]	PBM binding z-score [13]	PBM binding z-score [14]	PBM binding z-score [15]	PBM binding z-score [16]	PBM binding z-score [17]	PBM binding z-score [18]	PBM binding z-score [19]	PBM binding z-score [20]
ATCTCTAGGTAACCAAGTCCAGTGAATGCCGAAC	0.284	0.199	-0.00888	0.0348	0.546	0.54	0.444	0.891	0.172	0.381	3.27	2.54	0.49	1.58	0.614	0.0528	0.209	0.268	0.592	0.379
CCAGACAGGTGAGAAGGTAACGCAGCCTCGATTA	-0.0305	0.0782	-0.18	0.115	-0.496	0.743	0.809	0.998	-0.268	0.809	1.37	0.83	-0.151	-0.199	0.904	0.0317	0.012	0.312	0.438	0.806
CGAACTAGGTCATAACAGGACAGTGAAGGATGAT	3.19	4.15	0.43	1.95	0.0725	4.26	6.94	6.14	3.52	5.3	7.75	8.05	5.21	4.58	2.38	2.04	0.386	2.3	0.47	3.38
CCAGACAGGTGAAAGGTGACTCAGTCTGGTACGC	1.34	1.27	-0.086	1.33	-0.308	4.15	6.88	6.76	5.26	7.19	2.4	3.47	0.243	-0.992	1.3	1.85	0.0178	2.91	0.796	1.96
ATCGAAAGGTCGAGGTGGGTATAGAGAAAGGGAA	4.46	3.55	0.722	3.12	0.942	4.74	2.59	3.11	1.17	1.97	0.271	1.55	0.846	1.16	2.17	2.99	0.988	3.5	1.9	4.34
TCATATAGGTAAATGCTAGGTGACAGTCCGATCT	0.752	0.626	-0.0198	0.519	-0.279	1.12	0.994	2.02	3.61	2.54	4.18	3.05	1.51	0.754	0.369	0.559	0.133	0.861	0.862	0.403
CAAACTAGGTCACGAAAGGTCCAAGTCGAATGAC	4.78	3.96	0.544	2.73	0.334	5.45	8.99	7.44	4.78	7.28	8.4	9.01	1.98	0.788	2.59	3.32	0.339	3.32	1	4.51
TGAATGAGGTTAAAGATCAGGGGACGTGGCGTCG	3.07	2.68	-0.153	1.66	1.09	4.35	5.2	6.37	5.28	6.61	2.48	3.35	1.21	0.582	1.75	1.7	-0.086	3.31	0.0279	2.11
CGAAGTAGGTCAGAACAGGACAGTGAAGGATGAT	1.72	1.2	-0.0962	0.449	0.019	3.32	5.69	4.81	2.22	4.14	7.52	7.53	0.926	0.783	1.04	0.897	-0.0169	0.781	0.475	2.75
TAGCCTACGTCATGGGCCAGTATACCACGCGAAC	-0.49	-0.556	-0.342	-0.379	-0.666	-0.649	0.599	-0.711	-0.624	-0.961	-0.818	-0.288	-0.41	-0.97	-0.836	-0.57	-0.465	-0.541	-1.11	-0.332
TCTAGTTGGTCATAGGTCACACACTCGAAATGCG	3.07	3.34	1.99	3.31	1.25	4.96	8.97	8.03	8.3	8.57	2.59	4.4	1.15	1.18	3.12	3.48	1.07	4.39	1.88	3.22
ATACCAAGGTGATCGTGAGGTCATTGATACTAAC	4.13	4.22	4.81	3.53	0.748	3.62	1.7	1.98	0.601	1.25	0.662	2.58	0.666	0.349	2.35	5.39	4.33	4.55	0.789	3.25
CCAGACACGTGAGAAGGTAACTCAGCCTCGATTA	-0.22	-0.083	-0.348	-0.3	-0.11	-0.534	0.37	-0.804	-0.82	-0.704	-0.227	-0.531	-0.51	-0.51	0.168	-0.212	0.145	-0.206	0.356	-0.318
ACTTACGGGTCAACGAGGTTGTAGCACGCGTATA	6.76	4.66	0.172	4	0.502	5.6	5.04	4.93	1.89	3.69	3.1	3.83	2.28	1.73	3.47	4.95	1.29	5.07	0.713	4.04
